Compound activity: PubChem, several laboratories
Most compounds without a hit are left out; they make up all but 27% or so of the library.
CYP2C9 act: CYP2C9 (human) activation; actives 1.4% (n = 96,000); activation factor at 5 µM; P11712; AID 1024; recombinant CYP2C9, luciferin-H conversion, luminescence; stronger effect = higher value; factor 1 = untreated enzyme, 0 = blocked;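 active means activation factor of 2 or more for CYP2C9 at a 5 µM dose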
Cav3 T inh: blocks human Cav3.2 T-type calcium channel; B-score at 10 µM; Cav3.2-expressing cells, Fluo-4 calcium fluorescence FDSS; stronger effect = lower value; actives 4% (n = 100,000); O95180; AID 449739;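 active means single-dose well whose peak fluorescence ratio is a statistical outlier from its plate by either plate-standardised score or position-corrected B-score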
Target sequence (O95180 whole entry, looked up): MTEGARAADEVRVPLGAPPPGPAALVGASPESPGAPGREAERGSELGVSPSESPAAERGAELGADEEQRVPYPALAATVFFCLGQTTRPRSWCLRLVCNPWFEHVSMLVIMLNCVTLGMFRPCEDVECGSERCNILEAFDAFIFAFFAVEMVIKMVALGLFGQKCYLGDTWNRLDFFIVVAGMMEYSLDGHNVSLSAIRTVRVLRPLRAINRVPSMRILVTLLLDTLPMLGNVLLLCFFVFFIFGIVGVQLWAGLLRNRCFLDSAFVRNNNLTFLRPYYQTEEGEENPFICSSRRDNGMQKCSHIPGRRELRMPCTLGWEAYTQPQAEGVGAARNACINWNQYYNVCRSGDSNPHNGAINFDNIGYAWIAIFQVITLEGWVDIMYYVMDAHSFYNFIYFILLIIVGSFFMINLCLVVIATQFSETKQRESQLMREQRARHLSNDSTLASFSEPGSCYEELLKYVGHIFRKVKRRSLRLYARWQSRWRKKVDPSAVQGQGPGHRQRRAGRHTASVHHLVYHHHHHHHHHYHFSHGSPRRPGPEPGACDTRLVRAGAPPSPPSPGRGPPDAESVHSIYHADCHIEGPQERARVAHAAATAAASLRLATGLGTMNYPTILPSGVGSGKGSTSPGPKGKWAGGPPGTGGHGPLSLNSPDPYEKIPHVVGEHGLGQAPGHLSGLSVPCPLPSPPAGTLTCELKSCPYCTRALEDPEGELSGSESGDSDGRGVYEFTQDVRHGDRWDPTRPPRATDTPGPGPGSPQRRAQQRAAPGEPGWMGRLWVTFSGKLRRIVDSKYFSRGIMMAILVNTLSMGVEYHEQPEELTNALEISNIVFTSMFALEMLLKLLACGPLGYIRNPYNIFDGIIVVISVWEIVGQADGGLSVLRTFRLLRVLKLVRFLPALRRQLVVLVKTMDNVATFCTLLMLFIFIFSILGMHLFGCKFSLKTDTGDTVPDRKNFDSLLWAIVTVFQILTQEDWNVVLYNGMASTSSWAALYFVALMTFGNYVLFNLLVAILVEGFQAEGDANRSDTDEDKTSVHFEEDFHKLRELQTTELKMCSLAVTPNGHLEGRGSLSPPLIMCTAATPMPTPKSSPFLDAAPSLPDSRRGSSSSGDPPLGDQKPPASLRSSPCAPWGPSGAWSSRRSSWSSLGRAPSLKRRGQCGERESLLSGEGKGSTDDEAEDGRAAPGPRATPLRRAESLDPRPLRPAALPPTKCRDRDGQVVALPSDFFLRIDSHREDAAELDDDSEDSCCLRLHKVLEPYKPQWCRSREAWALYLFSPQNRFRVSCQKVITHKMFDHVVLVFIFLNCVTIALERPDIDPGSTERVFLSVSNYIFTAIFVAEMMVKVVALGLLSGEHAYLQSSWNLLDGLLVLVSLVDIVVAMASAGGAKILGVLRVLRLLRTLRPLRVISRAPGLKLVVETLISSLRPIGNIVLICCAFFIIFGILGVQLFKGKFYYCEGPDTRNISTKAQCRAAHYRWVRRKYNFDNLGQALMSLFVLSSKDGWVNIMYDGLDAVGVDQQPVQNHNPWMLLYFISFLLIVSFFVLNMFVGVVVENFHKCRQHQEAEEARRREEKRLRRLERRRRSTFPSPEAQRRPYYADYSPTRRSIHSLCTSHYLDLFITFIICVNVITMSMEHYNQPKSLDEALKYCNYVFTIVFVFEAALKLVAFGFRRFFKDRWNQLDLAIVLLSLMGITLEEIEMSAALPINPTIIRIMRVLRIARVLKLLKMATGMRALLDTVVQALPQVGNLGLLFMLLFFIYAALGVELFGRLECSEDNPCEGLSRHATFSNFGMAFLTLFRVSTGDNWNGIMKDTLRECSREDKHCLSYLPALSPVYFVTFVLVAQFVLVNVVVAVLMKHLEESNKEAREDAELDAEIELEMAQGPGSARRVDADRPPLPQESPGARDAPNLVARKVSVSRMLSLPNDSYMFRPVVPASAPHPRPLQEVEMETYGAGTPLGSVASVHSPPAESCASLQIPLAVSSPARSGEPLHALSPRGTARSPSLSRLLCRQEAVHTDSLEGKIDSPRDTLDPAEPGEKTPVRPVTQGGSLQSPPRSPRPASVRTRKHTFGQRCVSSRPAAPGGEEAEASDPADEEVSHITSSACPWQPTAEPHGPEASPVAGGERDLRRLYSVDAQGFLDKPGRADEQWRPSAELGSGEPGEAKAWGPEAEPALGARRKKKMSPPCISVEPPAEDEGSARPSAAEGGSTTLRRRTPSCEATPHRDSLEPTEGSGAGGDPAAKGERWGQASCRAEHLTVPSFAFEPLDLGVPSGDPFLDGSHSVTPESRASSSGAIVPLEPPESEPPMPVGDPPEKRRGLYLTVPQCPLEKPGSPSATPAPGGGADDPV
CYP2C19 act: cytochrome P450 2C19 (human) activation. recombinant CYP2C19, luciferin-H EGE luminescence; stronger effect = higher value; 0 = fully inhibited enzyme, 1 = untreated enzyme. 96,000 tested, under 10 active. P33261. activation factor at 5 µM;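 active means activation factor of at least 2 at 5 µM in the primary screen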
PTK2B oligo ant: blocks oligomerization of human Pyk2 in cells; z-score (the deposit names both 25 µM and 10 µM); AID 1347419; actives 0.83% (n = 99,000); Q14289; Q293 cells, Pyk2 FERM NanoBiT luminescence; stronger effect = lower value;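 active means Z-score of -3 or lower, scaled per plate to the spread of control and sample wells; inactive means z-score above -3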;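 further: negative z-score means lost luminescence so less FERM oligomerization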
CYP2C19 inh: inhibitors of human CYP2C19; AID 778; P33261; actives 21% (n = 96,000); CYP2C19 Supersomes, luciferin-H EGE luminescence, 30 min; inhibition, % at 5 µM;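 active means CYP2C19 inhibition above a set limit at 5 µM in the primary screen, cut at about 50% in these data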
CYP2C9 inh: inhibitors of human CYP2C9 | P11712 | CYP2C9 Supersomes, luciferin-H conversion, luminescence | actives 20% (n = 96,000) | inhibition, % at 5 µM;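 active means blocking of liver enzyme CYP2C9 beyond about 50% at 5 µM, limit read from the data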
A number is an active result; . = inactive; / = no result given.

SMILES | CYP2C9 act | Cav3 T inh | CYP2C19 act | PTK2B oligo ant | CYP2C19 inh | CYP2C9 inh
O=C1c2ccccc2S(=O)(=O)c2cc(N3CCC4(CC3)OCCO4)ccc21 | / | . | / | / | / | /
O=c1c2cnn(-c3ccc(F)cc3)c2ncn1Cc1ccccc1 | / | . | / | . | / | /
CC(=O)N1CCN(c2ccc(NCc3ccc(C)cc3)cc2)CC1 | . | . | . | . | . | 54
CC(C)Cn1c(N)c(C(=O)COC(=O)c2ccc3c(c2)OCCO3)c(=O)n(C)c1=O | . | . | . | . | 60 | 67
COc1ccc2oc(-c3ccc(C)c(NC(=O)c4ccc(N5CCOCC5)c([N+](=O)[O-])c4)c3)nc2c1 | . | . | . | . | . | .
COc1ccccc1N1CCN(C(=O)c2cnn3cccnc23)CC1 | . | / | . | / | . | .
O=C(Cn1nc(Cl)nc1Cl)c1cc2ccccc2oc1=O | . | . | . | . | . | 62
CC1(c2ccc3noc(-c4ccccc4)c3c2)OCCO1 | . | . | . | . | 50.3 | .
CCCS(=O)(=O)N1CCN(C(=O)COc2ccccc2)CC1 | . | . | . | . | 59 | .
CCOC(=O)c1cc(-c2ccccc2)n(CCC(=O)O)c1C | . | . | . | . | . | .
CCOC(=O)CC(=O)CSc1nc2sc(C)cc2c(=O)n1Cc1ccco1 | . | . | . | . | . | .
COc1ccc(NC(C)=O)cc1NC(C)C(=O)Nc1ccc(F)c(F)c1F (stereo not drawn) | . | . | . | . | 70 | .
C(=N\n1cnnc1)/c1ccc(OCc2ccccc2)cc1 | . | . | . | . | 70 | 81
CCOc1ccc(NC(=O)CCN2CCN(c3ccccc3F)CC2)cc1 | . | . | . | . | 50.6 | 67.5
O=C(CNC(=O)c1cccs1)NC1=NCCS1 | . | . | . | . | . | .
O=C(Cc1c(F)cccc1Cl)c1ccc(O)cc1O | . | . | . | . | . | .
CC(C)(C)c1ccc(C2=CC(c3ccccc3)n3ncnc3N2)cc1 (stereo not drawn) | / | . | / | / | / | /
COc1ccc(C2CC(=O)c3cnc(NC(=O)c4ccccc4)nc3C2)cc1OC (stereo not drawn) | . | . | . | / | . | 70
COc1ccccc1C1=NOC(C)(c2nnc(-c3cccc(Cl)c3)o2)C1 (stereo not drawn) | / | . | / | / | / | /
CCn1c(SCC(=O)Nc2ccc3c(c2)c2ccccc2n3CC)nnc1-c1ccco1 | . | / | . | . | 85 | .
CCCOc1ccc(/C=N/NC(=O)c2ccc(Cn3cc([N+](=O)[O-])cn3)o2)cc1 | . | / | . | . | . | .
O=C(c1c(F)c(F)c(F)c(F)c1F)N1CCc2ccccc21 | / | . | / | . | / | /
CCn1c(SCC(=O)Nc2oc(-c3ccccc3)c(-c3ccccc3)c2C#N)nnc1-c1ccco1 | . | -4.7 | . | . | 94 | 96
Cc1ccc(C(c2sc3ncnn3c2O)N2CC(C)CC(C)C2)cc1 (stereo not drawn) | . | . | . | / | 76.1 | .
C=CCn1c(SCC(=O)O)nnc1-c1ccccc1 | / | . | / | . | / | /
SMILES | CYP2C9 act | Cav3 T inh | CYP2C19 act | PTK2B oligo ant | CYP2C19 inh | CYP2C9 inh
CCCOc1ccccc1C1CC(=O)NC(C)=C1C(=O)OCC(C)C (stereo not drawn) | . | / | . | . | 56 | .
COc1ccc2nc(NCc3ccccc3)[nH]c2c1 | . | . | . | . | 78 | .
Cc1noc(C)c1S(=O)(=O)N1CCN(c2ccccc2)CC1 | . | . | . | / | 80 | 69
N#Cc1cccc(NC(=O)CSc2ccccc2)c1 | . | . | . | . | . | .
Cc1nnc(-c2cccc(Br)c2)c2cn(-c3ccccc3Cl)nc12 | . | . | . | . | 60 | 66
COc1ccc(S(=O)(=O)C(C#N)c2nc3ccccc3nc2N2CCCC(C)C2)cc1 (stereo not drawn) | . | -4.6 | . | . | 86 | 93
COCCn1c(-c2ccc(OC)cc2)nc2ccccc21 | . | . | . | . | . | .
Cc1nn(Cc2ccc(Cl)cc2)c(C)c1NC(=O)c1cc(-c2ccc3c(c2)OCO3)on1 | . | . | . | . | . | 54
CS(=O)(=O)N1CCN(C/C=C/c2ccccc2)CC1 | . | . | . | . | . | .
O=C1CC(=O)C(n2cncn2)C(c2ccc(Cl)cc2Cl)C1 (stereo not drawn) | . | . | . | . | . | 74.5
CCCOC(=O)CSc1nc(N)c(C#N)c(CC)c1C#N | . | . | . | . | . | .
Cc1ccc(-c2noc(CCCN3C(=O)c4ccccc4C3=O)n2)cc1 | . | . | . | . | . | .
CCCCn1c(SCC(=O)N2c3ccccc3Sc3ccccc32)nc2c1c(=O)n(C)c(=O)n2C | / | -4.8 | / | . | / | /
O=C1COc2ccc(C(=O)CSc3nnnn3-c3ccccc3)cc2N1 | . | . | . | . | . | .
O=C(NCC(F)(F)F)Nc1ccccn1 | . | . | . | . | . | .
Cc1c(C(=O)NC2=NCCS2)oc2ccccc12 | . | . | . | . | 61 | .
CCOC(=O)CN(C(=O)CSc1nnc(CNc2ccc(F)cc2)n1CC)c1ccc(F)cc1 | . | . | . | . | . | .
c1ccc(-c2cc(N3CCCCCC3)n[nH]2)cc1 | . | . | . | . | . | .
COc1ccc(-c2nc(C#N)c(NCc3ccccc3Cl)o2)cc1OC | . | . | . | . | . | .
COC(=O)CCN(C(=O)c1cccc(OC(C)=O)c1)c1ccccn1 | . | . | . | . | . | .
CC(CCc1ccccc1)NCc1ccncc1 (stereo not drawn) | . | . | . | . | 96 | 83
COc1ccccc1N1CCN(CC(=O)Nc2cccc(F)c2)CC1 | . | . | . | . | . | .
Cc1ccccc1-c1cc(C(=O)n2cccn2)c2cc(Cl)ccc2n1 | . | . | . | . | 62 | .
O=C(CCC(=O)NNC(=S)Nc1ccccc1)NCc1ccccc1 | . | . | . | . | . | .
COc1ccc(OC)c(NC(=O)CC(NCCC2=CCCCC2)C(=O)O)c1 (stereo not drawn) | . | / | . | / | . | .
SMILES | CYP2C9 act | Cav3 T inh | CYP2C19 act | PTK2B oligo ant | CYP2C19 inh | CYP2C9 inh
COc1ccc(-c2cc(C(F)(F)F)n3nc(C(=O)NCc4ccco4)cc3n2)cc1OC | . | . | . | . | 76 | 69
COC(=O)C1=C(C(=O)OC)[C@@H]2Nc3ccccc3[C@@]23C[C@@H](C(=O)OC)N(C(C)=O)C3=N1 | / | . | / | / | / | /
COc1ccc(CCN(C(=O)c2cccc(F)c2)C2CC(=O)N(c3ccc(OC)cc3)C2=O)cc1 (stereo not drawn) | . | . | . | . | 67.4 | 53.3
COc1ccc(C(=O)N2CCCC(c3nc(-c4cccs4)no3)C2)cc1 (stereo not drawn) | . | . | . | . | 84 | 74
O=C(NCc1ccccc1Cl)c1cnc2n(c1=O)CCS2 | . | . | . | / | 64 | .
COc1ccc(CCCc2nnc(SCC(=O)Nc3ncc(C)s3)o2)cc1 | . | . | . | . | . | .
